This excerpt belongs to a sample that is enriched for hits.
12-LOX inh: Primary qHTS assay for inhibitors of human arachidonate 12S-lipoxygenase (ALOX12): Round 2 | Polyunsaturated fatty acid lipoxygenase ALOX12 (Homo sapiens), P18054 | purified 12hLO, xylenol orange hydroperoxide absorbance | Potency, µM (titrated, usually from 108 µM), without a hit: top-dose activity change, negative = inhibition, actives largely listed as inhibitors | actives 1.1% (n = 580,000); note: potency is the fitted concentration of half-maximal effect
Target sequence (P18054 whole entry, looked up): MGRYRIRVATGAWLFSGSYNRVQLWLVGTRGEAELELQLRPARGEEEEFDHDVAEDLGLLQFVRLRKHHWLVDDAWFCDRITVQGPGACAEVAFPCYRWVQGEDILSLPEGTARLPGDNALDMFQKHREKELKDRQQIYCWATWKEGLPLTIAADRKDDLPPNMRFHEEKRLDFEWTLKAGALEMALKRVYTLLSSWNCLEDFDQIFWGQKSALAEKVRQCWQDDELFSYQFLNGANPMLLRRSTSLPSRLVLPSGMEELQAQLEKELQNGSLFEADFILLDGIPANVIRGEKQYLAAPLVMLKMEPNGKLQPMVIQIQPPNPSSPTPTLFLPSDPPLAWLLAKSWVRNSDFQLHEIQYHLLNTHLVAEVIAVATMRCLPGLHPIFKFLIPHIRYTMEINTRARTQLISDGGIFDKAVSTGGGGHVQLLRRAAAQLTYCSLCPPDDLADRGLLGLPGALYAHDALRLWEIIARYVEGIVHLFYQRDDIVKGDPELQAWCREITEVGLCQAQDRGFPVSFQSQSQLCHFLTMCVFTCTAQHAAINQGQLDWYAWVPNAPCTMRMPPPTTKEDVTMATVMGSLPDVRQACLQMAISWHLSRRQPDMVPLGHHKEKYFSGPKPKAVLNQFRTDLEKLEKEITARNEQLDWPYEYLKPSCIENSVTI
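Hydroperoxide product was detected by ferrous iron/xylenol orange as the 573 to 405 nm absorbance ratio. Arachidonic acid at 40 uM (final) was turned over for 30 min at room temperature by 150 nM human 12hLO, pH 7.0 Hepes buffer, after 15 min compound preincubation.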
HT1080-NT tox: qHTS for induction of synthetic lethality in tumor cells producing 2HG: qHTS for the HT-1080-NT fibrosarcoma cell line; HT-1080-NT fibrosarcoma viability, CellTiter-Glo ATP luminescence, 48 h; Potency, µM (highest dose often 46.1 µM), inactives show at the top dose activity, negative = less viability, most hits filed as cytotoxic; actives 1.6% (n = 360,000); AID 686970, 2013;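 note: NT is the 2HG producing partner of a matched IDH1 knockdown line; potency is the fitted concentration of half-maximal effect; 0% = DMSO-treated cells and -100% = media-only wells without cells; nearly all actives have a fitted effect of over 55% in size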
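Toxicity toward the 2HG-producing NT line was scored as %Activity, normalised to DMSO and no-cell wells, from CellTiter-Glo luminescence after 48 hours' treatment.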
DT40 TDP1 CPT: qHTS for Inhibitors of human tyrosyl-DNA phosphodiesterase 1 (TDP1): qHTS in cells in presence of CPT; Potency, µM (top dose mostly 46.2 µM), without a hit: at the top dose activity change, negative = growth inhibition, hits mostly inhibitors; chicken DT40 Tdp1-/-;hTDP1 cells + 20 nM CPT, ATP luminescence, 48 h; AID 686979, 2013; actives 12% (n = 420,000); note: potency is the fitted concentration of half-maximal effect; nearly all actives have a fitted effect of over 55% in size
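Cell growth measured by CellTiter-Glo luminescence after a minimum 48 h, 37 C compound exposure with 20 nM CPT in Tdp1-knockout DT40 cells stably expressing hTDP1, seeded 400/well; qHTS titration format.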
TDP1 cell noCPT: qHTS for Inhibitors of human tyrosyl-DNA phosphodiesterase 1 (TDP1): qHTS in cells in absence of CPT | Potency, µM (highest dose often 46.2 µM), without a hit: at the top dose activity change, negative = growth inhibition, actives largely listed as inhibitors | DT40 Tdp1-/- hTDP1 cells, no CPT, ATP luminescence, 48 h | AID 686978, 2013 | actives 15% (n = 420,000); note: potency is the fitted concentration of half-maximal effect; nearly all actives have a fitted effect of over 55% in size
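Growth of hTDP1-complemented DT40 Tdp1-knockout cells is measured by ATP luminescence after at least 48 hr compound exposure at 37 °C, with DMSO substituting for the 20 nM CPT used in the parallel screen.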
IL-1B inflam inh: qHTS for Inhibitors of Inflammasome Signaling: IL-1-beta AlphaLISA Primary Screen | THP-1 LPS/ATP IL-1B secretion, AlphaLISA, 16 h; stronger effect = lower value | activity change, % at 57.5 µM | actives 4.7% (n = 360,000); in the data active = activity change below about -50%; inconclusive = mostly about -30% to -49%
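Secreted IL-1B measured by AlphaLISA bead assay after 16 h compound exposure of THP-1 cells; compounds (final up to 57.5 uM) added 1 h before LPS (250 ng/mL) and ATP (1.25 mM) stimulation; lower signal means less secretion.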
HT1080 IDH1KD tx: qHTS for induction of synthetic lethality in tumor cells producing 2HG: qHTS for the HT-1080-IDH1KD cell line; HT-1080 IDH1 knockdown viability, ATP luminescence, 48 h; Potency, µM (highest dose often 46.1 µM), without a hit: at the top dose activity, negative = toxicity, hits mostly cytotoxic; actives 2% (n = 360,000); AID 686971, 2013;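 note: potency is the fitted concentration of half-maximal effect; 0% = DMSO wells and -100% = cell-free medium wells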
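IDH1KD HT-1080 cells, 750/well, RPMI + 5% FBS; compound pinned after 2 h settling; 48 h, 37 °C; CellTiter-Glo luminescence; % activity normalised to DMSO and no-cell wells; curves fitted, classed by r2 and efficacy.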
Numbers without * were called inactive; ? = inconclusive; nt = no result shown; [ ] = remark or other dose. Unless noted, calls come from the whole dose curve; as a rule, active = well fitted curve in the direction sought with a large enough effect; inconclusive = small, poorly fitted or top-dose-only effect, or another doubt; inactive = no such curve, though single readings can be large; an effect the other way counts as inactive or inconclusive. Unless noted, % is set by controls: 0 for no effect and ±100 for the full control effect.

SMILES | 12-LOX inh | HT1080-NT tox | DT40 TDP1 CPT | TDP1 cell noCPT | IL-1B inflam inh | HT1080 IDH1KD tx
O=C(Nc1ccc2ccccc2c1)C(C1CC1)n1c(=O)c(-c2cc3ccccc3[nH]2)nc2ccccc21 (stereo not drawn) | ? | ? | ? | ? | -15 | ?
COc1ccc2[nH]c3c(c2c1)CCN1C(=O)N([C@@H](C)C(=O)NCCc2ccc(F)cc2)C(=O)[C@]31C | -6% | -4% | 23µM* | 7.3µM* | -23 | -1%
CC(C)NC(=O)NC(=O)C(C)Nc1ccc(F)cc1 (stereo not drawn) | -11% | nt | nt | nt | nt | nt
COc1ccc(CCNC(=O)c2ccc3c(c2)CCN3S(=O)(=O)c2ccccc2)cc1 | 5% | nt | 3.7µM* | 21µM* | nt | nt
COc1ccc2c(CCNC(=O)c3cccc4ccccc34)c[nH]c2c1 | -20% | nt | nt | nt | nt | nt
Cc1[nH]c2ccccc2c1C1N2CC3(C)CN1CC(C)(C2)C3=O (stereo not drawn) | 0% | nt | -15% | -13% | nt | nt
Cc1ccc(C)c(Nc2nc3ccccc3[nH]2)c1 | 4% | -8% | -2% | -28% | -94* | -9%
CCOc1cc(OCC)cc(C(=O)Nc2ccc(Br)c(C)n2)c1 | -13% | nt | nt | nt | nt | nt
CCOC(=O)c1[nH]c2c(c1CCC1CCCCC1)C(=O)CC(c1ccccc1)C2 (stereo not drawn) | -12% | nt | nt | nt | nt | nt
Cc1ccc(C(C)C)c(OCc2nc(-c3nonc3N)no2)c1 | -6% | -7% | 16µM* | 7.3µM* | ? | -28%
CC(C)CCC(=O)N1CCC2(CC1)CC(O)CCO2 (stereo not drawn) | 40% | nt | nt | nt | nt | nt
O=C(COc1ncnc2c(Cl)cc(Cl)cc12)Nc1cccc(Cl)c1 | -13% | nt | nt | nt | nt | nt
Cc1cc(C)cc(-n2c(C)cc(/C=N/NC(=O)c3cccc([N+](=O)[O-])c3C)c2C)c1 | -1% | ? | ? | 26µM* | -9 | ?
Cc1nn(-c2ncnc3nc[nH]c23)c2c1C(c1ccc(F)cc1Cl)CC(=O)N2 (stereo not drawn) | 9% | nt | nt | nt | nt | nt
COc1ccc(-n2ncc(C(=O)NCc3cccs3)c2C2CCN(C(=O)OC(C)(C)C)CC2)cc1 | -1% | nt | ? | ? | nt | nt
NC(=O)C1(c2ccccc2)CCCC1 | -2% | nt | nt | nt | nt | nt
CSc1nc2ccccc2c(=O)n1CC(=O)c1ccccc1 | -27% | nt | nt | nt | nt | nt
Oc1c(C2CCCCC2)cccc1C1CCCCC1 | -10% | nt | nt | nt | nt | nt
Cc1ccc(C(=O)NN2CC(C(=O)OCC(=O)c3ccccc3)CC2=O)cc1 (stereo not drawn) | -28% | nt | nt | nt | nt | nt
O=C(NCC(F)F)C1CCCN(c2nc3ncccc3o2)C1 (stereo not drawn) | 57%[176 µM] | nt | nt | nt | nt | nt
CC(=O)Nc1ccc(N2C(=O)CC(Sc3nc4ccccc4s3)C2=O)cc1 (stereo not drawn) | -2% | 4% | ? | ? | 21 | 1%
CC(=O)C12CC3CC(C1)CC(C(C)=O)(C3)C2 | -64% | nt | nt | nt | nt | nt
O=C(NCC(c1ccco1)N1CCCCC1)C(c1ccccc1)c1ccccc1 (stereo not drawn) | -1% | 1% | 16µM* | ? | ? | -6%
Cc1cc(/C=C(\C#N)C(=O)NCC2CCCO2)c(C)n1-c1ccc(Cl)cc1 (stereo not drawn) | 0% | -11% | 10µM* | ? | -2 | ?
Cc1ccc(C)c(N2CCN(C3C(=O)Nc4ccccc4-n4nnnc43)CC2)c1 (stereo not drawn) | -30% | ? | 21µM* | 16µM* | 28 | 16µM*
SMILES | 12-LOX inh | HT1080-NT tox | DT40 TDP1 CPT | TDP1 cell noCPT | IL-1B inflam inh | HT1080 IDH1KD tx
Cc1ccc(-c2cc(C(=O)NCCc3ccccc3)c3c(-c4ccc(C)cc4)[nH]nc3n2)cc1 | 3% | nt | ? | 9.2µM* | nt | nt
Cc1ccccc1OCCCCn1c(CO)nc2ccccc21 | 0% | ? | 9.2µM* | 10µM* | -21 | -25%
COc1ccc(N2CCN(C(=O)CSc3nnc4c(C)cc5ccccc5n34)CC2)cc1 | -19% | -4% | 16µM* | 13µM* | 16 | -2%
O=C1COCCN1c1cc(-c2cccc(F)c2)cn2cncc12 | 15%[176 µM] | nt | nt | nt | nt | nt
C=CCOc1nc2c(c(=O)n(C)c(=O)n2C)n1Cc1ccccc1Cl | 4% | 5%[9.24 µM] | 16µM* | 23µM* | 3 | ?
Cn1nc(-c2ccccc2)c(/C=N/O)c1Cl | -3% | 5% | -11% | 3% | -6 | 7%
CC(C)CNC(=O)C1CCN(c2ncnc3nc[nH]c23)CC1 | 6% | nt | nt | nt | nt | nt
COC(=O)c1ccc(NC(=O)Nc2ccc(F)cc2F)cc1 | -5% | 3% | 8.2µM* | 6.5µM* | -53* | -2%
COc1ccc(OC)c(CCNC(=O)c2ccc(CS(=O)Cc3ccc(Cl)cc3)o2)c1 (stereo not drawn) | 11% | -14% | 23µM* | ? | ? | -6%
CCn1cc(CN(C)C(=O)/C=C/c2ccc([N+](=O)[O-])cc2)c(C)n1 | -4% | 1% | ? | 15µM* | 0 | -2%
CS(=O)(=O)N(CC(=O)Nc1ccc(CC#N)cc1)c1ccc(C23CC4CC(CC(C4)C2)C3)cc1 | 14% | ? | ? | 16µM* | ? | 10µM*
O=S(=O)(c1cccc2c(I)cccc12)N1CCCNCC1 | -1% | nt | 13µM* | 8.2µM* | nt | nt
COc1ccc(-n2c(-c3ccc(Cl)cc3)c[n+]3c2CCc2ccccc2-3)cc1 | -6% | 23µM* | 2.9µM* | 2.3µM* | -55* | 8.2µM*
COc1cccc(CNC(=O)C2CCCN(c3nnc(-n4c(C)ccc4C)s3)C2)c1 (stereo not drawn) | -9% | nt | ? | ? | nt | nt

Screening data as filed in PubChem BioAssay.
